KKLEB cytotox: reduces viability of KKLEB cystic fibrosis airway cells; KKLEB CF airway cells viability, ATPlite luminescence, overnight; hits give low values; cells stimulated with P. aeruginosa culture filtrate; activity change (cytotoxicity), % at 5 µM; 360,000 tested, 0.36% active; AID 602141;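 active = corrected activity change at or below -50% at 5 µM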
CF NFkB block: inhibitors of cystic fibrosis induced NF-kB; KKLEB NF-kB-GFP reporter, PAF-induced, GFP fluorescence overnight; inhibition, % at 5 µM; 360,000 tested, 0.86% active;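 active = at least 50% inhibition at 5 µM, scaled per plate between neutral and stimulator controls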;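 also: PAF is a Pseudomonas aeruginosa culture filtrate used as stimulus; plate controls were PAF-stimulated DMSO wells for no effect and unstimulated DMSO wells for full effect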
HIF-2a block: blocks HIF-2a reporter activity | 786-0 RCC cells HIF-2a reporter, luciferase luminescence, overnight | inhibition, % at 18.8 µM | 360,000 tested, 0.72% active;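 active = inhibition of the luminescence signal of 40% or more relative to plate controls, in a single-dose primary screen at 18.75 µM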
TWEAK-Fn14 inh: inhibitors of TWEAK-Fn14 interaction signaling. TWEAK-stimulated Fn14 reporter cells, luciferase luminescence, 8 h. inhibition, % at 10 µM. 360,000 tested, 2% active. AID 1159606; in the data active = inhibition above about 50%
Peg3 prom inh: inhibitors of Peg3 promoter. 360,000 tested, 1.7% active. inhibition, % at 20 µM. HeLa PEG-Prom luciferase reporter, luminescence, overnight;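 active = inhibition of at least 50% at 20 µM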
TROY NFkB inh: inhibitors of TROY-dependent NF-kB signaling | Q293 LMP1-TROYcd NF-kB luciferase reporter, 4 h | inhibition, % at 10 µM | 360,000 tested, 0.98% active;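 active = compounds whose plate-normalised and pattern-corrected inhibition of the luciferase reporter signal at the single screening dose is 50% or more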
Active calls of the source: *; . = not tested or not shown. Only some compounds are listed: those with a hit (about 4% of all), similar ones and a draw of the others.

SMILES	KKLEB cytotox	CF NFkB block	HIF-2a block	TWEAK-Fn14 inh	Peg3 prom inh	TROY NFkB inh
Clc1ccc2nc(COc3ccccc3)[nH]c2c1	14.8	-27.1	-373.8	9.6	-228.8	-31.0
O=C(NCCc1ccccc1)c1ccc2c(=O)[nH]c3c(C(=O)NCC4CCCO4)sc(=S)n3c2c1 (configuration not stated)	8.1	25.4	-45.4	-3.4	-17.9	3.5
O=C(NC1CCCCC1)C(c1ccncc1)N(Cc1ccccc1)C(=O)c1ccc(-c2ccccc2)[nH]1 (configuration not stated)	-50.2*	37.8	-32.2	2.3	13.5	-9.4
CC(C)C[C@@H]1O[C@H](CCc2ccccc2)Cc2[nH][nH]c(=O)c21	.	.	8.1	5.8	.	-0.1
Cc1ccc2nc(NC(=O)C3CCN(S(=O)(=O)c4cccc5nsnc45)CC3)sc2c1	-5.7	17.0	-27.0	92.2*	-6.0	42.3
Cn1nc2c3cc(F)ccc3n(Cc3ccc(F)cc3)cc-2c1=O	-1.1	7.7	17.6	13.3	31.2	-20.8
CN(c1ccccc1)S(=O)(=O)c1cccc(NC(=O)c2cc(=O)c3ccccc3o2)c1	8.9	2.7	8.4	51.0*	30.6	49.3
O=C1N[C@H](Cc2ccccc2)COC(=O)[C@H](Cc2ccc(F)cc2)CC/C=C/C[C@H]1CC(=O)N(CCO)Cc1ccccc1	0.5	4.0	12.3	2.7	14.9	2.3
CC(=O)c1cccc(Nc2ccc(C#N)cc2)c1	3.5	-16.8	-93.7	-22.2	-56.4	-13.2
COCCOC(=O)c1cc(C(=O)c2cc(F)ccc2O)coc1=N	-4.3	1.6	-0.7	-3.6	14.8	-11.2
CC(=O)O[C@]1(C(C)=O)CCC2C3C=C(C)C4=CC(=O)CC[C@]4(C)C3CC[C@@]21C (some centres not stated)	4.7	51.7*	29.9	-18.4	-4.4	14.6
Cc1sc2ncnc(N3CCC(C(=O)NNC(=O)COc4ccc(Cl)cc4)CC3)c2c1C	1.1	19.4	12.9	86.8*	20.4	50.5*
CC(=O)c1ccc(S(=O)(=O)Nc2cccc(-n3cnnn3)c2)cc1	3.3	20.4	7.1	-1.2	-0.2	1.8
Cc1ccc(NC(=O)CSc2nc3ccccc3c(=O)n2Cc2cccs2)cc1	-52.4*	47.6	-32.0	-17.5	-3.2	-3.2
O=C(/C(=C/O)N=Nc1ccccc1Cl)c1ccccc1	-18.8	36.8	-9.0	58.4*	21.8	51.7*
c1cnc2ccc(-c3ccc4ncccc4c3)cc2c1	-32.9	58.2*	-56.1	5.8	-188.6	25.4
Cc1ccc2[nH]c3c(=O)n(CC(=O)Nc4ccccc4N4CCN(C)CC4)ncc3c2c1	-7.0	15.8	-4.4	29.0	52.8*	7.5
CCCN1CCc2c(sc(NC(=O)c3ccc(S(=O)(=O)N(C)c4ccccc4)cc3)c2C(N)=O)C1	-26.3	-19.5	4.4	-20.7	-1.6	2.4
O=C(CCl)N1c2ccccc2SCC1c1ccccc1 (configuration not stated)	9.8	9.4	26.9	7.7	67.6*	10.7
Cc1ccccc1COc1cccn2c(N(C)C(=O)CCC3CCCC3)c(C)nc12	-3.8	30.2	-1.9	27.9	14.4	21.4
Cc1cccc(N(CC(=O)NCCc2ccccc2)C(=O)c2csnn2)c1	1.6	0.8	0.5	25.5	6.9	11.3
OC[C@@H]1CN(Cc2ccco2)C[C@H](n2cnc3c(NCc4ccncc4)ncnc32)O1	2.2	7.0	9.9	-0.8	-1.1	6.0
COc1ccc(NCc2nnc(SCC(=O)Nc3nc(-c4ccccc4)cs3)n2-c2ccccc2)cc1	-11.8	-5.6	11.0	-2.8	83.0*	-5.0
Cn1nc([N+](=O)[O-])nc1Sc1ccc(Cl)cc1	7.0	4.8	3.8	-3.1	2.4	14.7
C[C@H]1CN([C@@H](C)CO)S(=O)(=O)c2ccc(Br)cc2O[C@@H]1CN(C)Cc1cccc(F)c1	-2.3	-9.3	16.5	17.2	55.5*	8.8
O=c1[nH][nH]c2c1[C@H](CCc1cccc(Cl)c1)O[C@H](C1CCCC1)C2	.	.	12.8	11.0	.	3.8
COc1ccc(N/C=C2\CCOC2=O)cc1	1.5	-2.5	-5.1	8.8	-1.3	-16.4
Cc1ccc(C(=O)NCCn2cc(SCC(=O)N3CCOCC3)c3ccccc32)cc1	17.9	-12.7	-6.1	86.1*	17.1	77.7*
C[C@@H](NC(=O)[C@@H]1CCCN1C(=O)[C@@H]1CCCN1C(=O)OC(C)(C)C)c1ccccc1	.	.	-6.8	-24.7	.	-14.1

Screening results: PubChem, Sanford-Burnham Center for Chemical Genomics
